Reference: the supplement of paper PMC12669032

Key:
Test in all cases: growth AUC relative to DMSO control (median of replicates) (fraction); higher = more growth (less inhibition), active = hit call of the paper
Settings in all cases: 20 µM; 24 h;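 active = AUC reduced over 20% with Padj below 0.05 in at least 2 of 3 replicates; inactive = otherwise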
[1] = tested on: Akkermansia muciniphila
Method in brief: (§1)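 OD600 was recorded every hour for 24 h in anaerobic monocultures of gut bacteria kept at 37 °C in mGAM, seeded at OD600 0.05 and given 20 µM compound in 1% DMSO. The area under each growth curve was scaled to the plate median of solvent-only wells, or to row and column medians for the industrial chemical plate. Before this step, the minimum OD was set to 0. Reported values are medians of three biological replicates run on separate days.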

[2] = tested on: Bacteroides caccae
Method in brief: as §1

[3] = tested on: Bacteroides clarus
Method in brief: as §1

[4] = tested on: Bacteroides dorei
Method in brief: as §1

[5] = tested on: Bacteroides stercoris
Method in brief: as §1

[6] = tested on: Bacteroides thetaiotaomicron
Method in brief: as §1

[7] = tested on: Bacteroides uniformis
Method in brief: as §1

[8] = tested on: Bifidobacterium longum subsp. longum
Method in brief: as §1

[9] = tested on: Clostridium difficile
Method in brief: as §1

[10] = tested on: Collinsella aerofaciens
Method in brief: as §1

Measured: growth AUC

COc1cc(OC)nc(NC(=O)NS(=O)(=O)N(C)S(C)(=O)=O)n1
inactive: [1] 0.951 | [2] 1.03 | [3] 1.05 | [4] 1.01 | [5] 1.06 | [6] 0.982 | [7] 0.98 | [8] 0.945 | [9] 0.907 | [10] 1.04

CCCCCCCC/C=C\CCCCCCCC(N)=O
inactive: [1] 0.936 | [2] 0.999 | [3] 0.991 | [4] 0.977 | [5] 0.875 | [6] 0.982 | [7] 0.998 | [8] 0.849 | [9] 1.01 | [10] 0.857

Cc1cccc(C)c1O
inactive: [1] 1.02 | [2] 1.04 | [3] 0.987 | [4] 1.01 | [5] 1.03 | [6] 1.02 | [7] 1 | [8] 0.946 | [9] 1.03 | [10] 1.02

COc1nc(N)nc(C(F)(F)F)n1
inactive: [1] 0.945 | [2] 0.985 | [3] 0.992 | [4] 1.01 | [5] 0.988 | [6] 0.985 | [7] 1.01 | [8] 1.04 | [9] 1.03 | [10] 1.02

C#CC(C)N(C)C(=O)Nc1ccc(Cl)cc1 (stereo not given)
inactive: [1] 0.974 | [2] 0.995 | [3] 0.985 | [4] 0.978 | [5] 1.1 | [6] 1 | [7] 0.99 | [8] 0.966 | [9] 0.946 | [10] 1

Cc1ccc(C(C)NC(=O)[C@@H](NC(=O)OC(C)C)C(C)C)cc1 (stereo not given in full)
inactive: [1] 1.06 | [2] 0.975 | [3] 1.03 | [4] 1.01 | [5] 1.11 | [6] 0.984 | [7] 0.973 | [8] 0.97 | [9] 0.951 | [10] 0.986

CC(C)OC(=O)[C@@H](C)N(C(=O)c1ccccc1)c1ccc(F)c(Cl)c1
inactive: [1] 0.996 | [2] 0.961 | [3] 0.99 | [4] 1.02 | [5] 0.99 | [6] 0.984 | [7] 1.04 | [8] 1.01 | [9] 0.978 | [10] 0.954

COCCN(C(=O)CO)c1c(C)cccc1C(=O)O
inactive: [1] 1.23 | [2] 0.963 | [3] 1 | [4] 0.964 | [5] 1.03 | [6] 1.01 | [7] 0.961 | [8] 1.06 | [9] 0.94 | [10] 0.936

N[C@@H](Cc1cc(I)c(Oc2cc(I)c(O)c(I)c2)c(I)c1)C(=O)O
inactive: [1] 1.1 | [2] 0.944 | [3] 0.96 | [4] 1.04 | [5] 0.838 | [6] 0.908 | [7] 1.01 | [8] 0.93 | [9] 0.945 | [10] 0.923

C=O
inactive: [1] 0.996 | [2] 1.01 | [3] 0.982 | [4] 1.02 | [5] 1.03 | [6] 0.972 | [7] 0.988 | [8] 0.984 | [9] 0.968 | [10] 1.04

O.O=C(Nc1ccc(Cl)c(Cl)c1)Nc1cc(Cl)ccc1Oc1ccc(Cl)cc1S(=O)(=O)[O-].[Na+]
inactive: [1] 1.16 | [2] 0.906 | [4] 0.908 | [8] 0.912 | [9] 0.829
active: [3] 0.22 | [5] 0.0107 | [6] 0.329 | [7] 0.00911 | [10] 0.619

CCc1cccc(C)c1N(C(=O)CS(=O)(=O)[O-])C(C)COC.[Na+] (stereo not given)
inactive: [1] 1.08 | [2] 0.952 | [3] 0.987 | [4] 0.91 | [5] 0.951 | [7] 0.993 | [8] 0.954 | [9] 0.991 | [10] 0.923
active: [6] 0.727

NC(=S)Nc1cccc2ccccc12
inactive: [1] 0.997 | [2] 0.892 | [3] 0.991 | [4] 0.835 | [5] 0.978 | [6] 0.945 | [7] 0.951 | [8] 1.06 | [9] 0.896 | [10] 0.909

CC(C)N(C(=O)CS(=O)(=O)[O-])c1ccccc1.[Na+]
inactive: [1] 1.01 | [2] 1.02 | [3] 1.02 | [4] 1.04 | [5] 0.909 | [6] 0.955 | [7] 1.05 | [8] 1.29 | [9] 1.06 | [10] 0.967

O=C(O)c1ccc(Cl)cc1Cl
inactive: [1] 0.987 | [2] 1.03 | [3] 0.989 | [4] 0.994 | [5] 0.959 | [6] 1.01 | [7] 0.977 | [8] 0.699 | [9] 0.997 | [10] 1.02

O=[N+](Nc1ccccc1)c1ccccc1
inactive: [1] 0.945 | [2] 0.972 | [3] 0.966 | [4] 0.997 | [5] 1.08 | [6] 0.991 | [7] 0.988 | [8] 0.934 | [9] 1 | [10] 0.965

CC(C)N(C(=O)CS(=O)CC(=O)O)c1ccc(F)cc1 (stereo not given)
inactive: [1] 0.994 | [2] 0.965 | [3] 0.94 | [4] 0.969 | [5] 0.988 | [6] 0.987 | [7] 0.958 | [8] 1.03 | [9] 1.01 | [10] 1

N#Cc1cc(Cl)c(O)c(Cl)c1
inactive: [1] 1.12 | [2] 1 | [3] 1 | [4] 0.982 | [5] 0.935 | [6] 0.994 | [7] 0.947 | [8] 1.03 | [9] 0.997 | [10] 1

Cc1cc(N(C)C)nc(Cl)n1
inactive: [1] 0.999 | [2] 0.916 | [3] 1.02 | [4] 0.985 | [5] 1.26 | [6] 1.02 | [7] 0.98 | [8] 0.985 | [9] 0.976 | [10] 0.977

CC(C)(c1ccc(O)cc1)c1ccc(O)cc1
inactive: [1] 1.01 | [2] 1.07 | [3] 1.04 | [4] 1.01 | [5] 1.14 | [6] 1.02 | [7] 1.06 | [8] 1.06 | [9] 1.08 | [10] 1.03

O=C(O)COc1cc(N2C(=O)C3=C(CCCC3)C2=O)c(F)cc1Cl
inactive: [1] 0.82 | [2] 0.999 | [3] 0.98 | [4] 0.968 | [5] 1.08 | [6] 0.975 | [7] 1.05 | [8] 1.04 | [9] 1.02 | [10] 0.967

Cc1ccc(Cl)cc1
inactive: [1] 0.981 | [2] 0.982 | [3] 1.03 | [4] 1.04 | [5] 0.936 | [6] 1.01 | [7] 1.01 | [8] 0.993 | [9] 1.04 | [10] 1

CNC(=O)/C(=N/OC)c1ccccc1COc1cc(C(=O)O)ccc1C
inactive: [1] 1.01 | [2] 0.982 | [3] 1.03 | [4] 0.979 | [5] 0.967 | [6] 0.998 | [7] 1.01 | [8] 0.998 | [9] 0.991 | [10] 1

Oc1c(Cl)cc(Cl)c(Cl)c1Cc1c(O)c(Cl)cc(Cl)c1Cl
active: [1] 0.193 | [2] 0.0131 | [3] 0.0212 | [4] 0.0142 | [5] 0.00917 | [6] 0.00403 | [7] 0.0126 | [8] 0.0988 | [9] 0.0083 | [10] 0.0126

CCS(=O)(=O)c1nnc(N(C)C(=O)NC)s1
inactive: [1] 0.883 | [2] 1.02 | [3] 0.977 | [4] 1.01 | [5] 1.03 | [6] 1.01 | [7] 0.995 | [8] 0.995 | [9] 0.974 | [10] 1.06

CCCOC(=O)c1ccc(O)cc1
inactive: [1] 0.879 | [2] 0.979 | [3] 0.986 | [4] 1.02 | [5] 0.993 | [6] 0.989 | [7] 0.984 | [8] 1.01 | [9] 0.98 | [10] 1.01

c1ccc2cc3c(ccc4ccccc43)cc2c1
inactive: [1] 1.01 | [2] 0.994 | [3] 1 | [4] 0.993 | [5] 0.994 | [6] 1.01 | [7] 1.01 | [8] 0.962 | [9] 0.992 | [10] 1

Oc1ccc2ccccc2c1N=Nc1ccccc1
inactive: [1] 1 | [2] 0.973 | [3] 1.01 | [4] 0.977 | [5] 0.972 | [6] 1 | [7] 1 | [8] 0.942 | [9] 0.991 | [10] 0.917
